Screening results: PubChem BioAssay, several laboratories
Sampled rows, rich in hits. Any-hit rate of the full collection: about 1.4%.
S1P2 agonist: activates the human S1P2 receptor | 0.46% of 97,000 active | O95136 | activation, % at 4.5 µM | S1P2-expressing cell line, agonist reporter read-out | AID 729; in the data active = activation above about 16%
PTPN22 act: activators of human LYP (PTPN22) phosphatase | recombinant LYP, DiFMUP fluorescence; 0 = plate median, 100 = signal doubled | AID 697 | 0.11% of 96,000 active | Q9Y2R2 | activation, % at 2 µM;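 active = activation at 2 µM above a set limit, the mean plus 5 SD, cut at about 37% in these data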
GALR2 blocker: blocks the human galanin receptor 2. O43603. GALR2-expressing cells, antagonist mode. inhibition, % at 4 µM. 0.39% of 140,000 active. AID 828; in the data active = inhibition above about 27%;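 also: cells stimulated with galanin 1-16 at roughly its EC80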
PTPN22 inh 2: blocks human PTPN22 phosphatase activity | AID 640 | 0.21% of 96,000 active | Q9Y2R2 | recombinant LYP catalytic domain, DiFMUP fluorescence | inhibition, % at 2 µM;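 active = inhibition at 2 µM at or above a set limit, the screen mean plus 3 SD, cut at about 24% in these data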
S1P2 blocker: blocks the human S1P2 receptor; cell-based S1P2 antagonist assay, inhibition at 5 uM; inhibition, % at 5 µM; 0.21% of 97,000 active; in the data active = inhibition above about 45%;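 also: CRE beta-lactamase reporter cells expressing human S1P2 stimulated with S1P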
GALR2 agonist: activates the human galanin receptor 2; O43603; GALR2-expressing cells, agonist activation read-out; activation, % (no concentration beside the values); 0.48% of 140,000 active; in the data active = activation above about 5%, passing the limit was not always enough
Hits are given with their value; . = inactive; / = no result given.

SMILES	S1P2 agonist	PTPN22 act	GALR2 blocker	PTPN22 inh 2	S1P2 blocker	GALR2 agonist
COC(=O)C1=C(C)OC(N)=C(C#N)C1c1ccccc1 (configuration not stated)	.	.	.	.	.	.
COc1cc(-c2nc(S(=O)(=O)c3ccc(C)cc3)c(N3CCOCC3)o2)cc(OC)c1OC	18	.	.	.	.	.
COc1ccc(-c2cc(=O)c3cc(OC)ccc3[nH]2)cc1	/	/	.	/	/	.
Cc1ccc(-c2nc3cccnc3s2)cc1NC(=O)C1c2ccccc2Oc2ccccc21	/	/	.	/	/	.
CCc1cc2c(=O)c(-c3nc(C)cs3)coc2cc1OC(C)C(=O)NCCO (configuration not stated)	/	/	.	/	/	.
Cc1[nH]nc(N=CC2=C(O)CC(c3ccco3)CC2=O)c1-c1ccccc1 (configuration not stated)	.	.	.	.	.	.
Cc1ccc2c(c1)[nH]c1c(N3CCN(Cc4ccccc4)CC3)ncnc12	.	.	.	.	70	.
COC(=O)C1=CN(CCCN2CCCC2=O)C=C(C(=O)OC)C1c1ccccc1C(F)(F)F	20.0	.	.	.	.	19.6
CCCCOc1ccccc1C1C(C(=O)OC)=CN(CC)C=C1C(=O)OC	24.0	.	.	.	.	15.7
CCOC(=O)c1cc2c(=O)n3ccccc3nc2n(CCOC)c1=NC(=O)c1ccncc1	19.0	.	.	.	.	7.5
O=C(COC(=O)c1ccccc1C(=O)c1ccccc1)NCCc1ccccc1	/	/	.	/	/	7.0
COc1cc(/C=C/C(=O)NC(C)C)ccc1OCc1ccccc1	/	/	.	/	/	7.5
CCc1ccc(C2=NN(S(C)(=O)=O)C(c3cccs3)C2)cc1 (configuration not stated)	.	.	.	.	.	.
CCc1nc2ccccc2c(C(=O)OCC(=O)Nc2cccc(S(=O)(=O)N3CCOCC3)c2)c1C	17.8	.	.	.	.	.
Cc1ccc(S(=O)(=O)Nc2c(C)[nH]c(=O)[nH]c2=O)cc1C	/	/	.	/	/	5.9
COc1cccc2[nH]c3c(N4CCN(Cc5ccc6c(c5)OCO6)CC4)ncnc3c12	.	.	.	.	.	.
CCOc1ccccc1NC(=O)CN(c1ccc(C)cc1)S(=O)(=O)c1c(C)noc1C	.	.	.	26.8	.	.
O=C(CN(Cc1ccccc1)S(=O)(=O)c1ccc(S(=O)(=O)N2CCOCC2)cc1)Nc1ccccc1	/	/	.	/	/	.
CCOC(=O)C1=C(C)N(CCCC(=O)NCc2ccc3c(c2)OCO3)C(=O)NC1c1ccc(Br)cc1 (configuration not stated)	/	/	.	/	/	.
COc1cc(C(=O)NNC2=NC(C)(C)Cc3cc(C)c(C)cc32)cc(OC)c1OC	/	/	.	/	/	.
Cc1cccc(OCC(O)CN2CC3(C)CC2CC(C)(C)C3)c1 (configuration not stated)	/	/	.	/	/	6.8
Cc1nc2cc(N=NC3=C(O)CCCC3=O)ccc2s1	/	/	.	/	/	.
Cc1ccc2[nH]c3c(N4CCN(Cc5ccccc5)CC4)ncnc3c2c1	.	.	.	.	59	.
CCOc1ccc(NC(=O)CCN2CCN(S(=O)(=O)c3ccc(Cl)cc3)CC2)cc1	.	.	.	.	.	269.0
COc1ccc(OC)c(NC(=O)CN(c2ccc(C)cc2)S(=O)(=O)c2c(C)noc2C)c1	.	.	.	.	.	6.9
SMILES	S1P2 agonist	PTPN22 act	GALR2 blocker	PTPN22 inh 2	S1P2 blocker	GALR2 agonist
COc1cc(/C=C(/C#N)c2nc3ccccc3[nH]2)ccc1OCC(=O)Nc1ccccc1C(C)C	18.9	.	.	.	.	.
COc1ccc2[nH]c(=O)c3c(c2c1)OC(C)(C)C=C3	.	.	.	.	57.0	.
O=C(COC(=O)c1ccccc1C(=O)c1ccc(Cl)cc1)NCCc1ccccc1	/	/	.	/	/	.
CCOC(=O)CC(=O)CSc1nc2c(C)c(C)ccc2cc1C	.	.	.	24.2	.	.
CCCCC1(CC(=O)OCC)C(=O)N(c2ccccc2)N(c2ccccc2)C1=O	/	/	.	/	/	.
COc1ccccc1C(=O)NCCCN1CCCC1=O	.	.	.	.	.	.
COC(=O)C1=C(C)N(C)C(C)=C(C(=O)OC)C1c1ccsc1	.	.	.	.	.	.
O=C(/C=C/c1ccccc1F)c1cccc([N+](=O)[O-])c1	/	/	.	/	/	.
O=C(CN(C(=O)CNC(=O)c1ccco1)c1ccc2c(c1)OCO2)NC1CCCCC1	.	.	.	29.4	.	.
COc1ccccc1OCCn1cc(/C=C(\C#N)C(=O)NCc2ccco2)c2ccccc21	/	/	.	/	/	.
